Laboratory results published in the supplement of paper PMC8047044.

System: Neuro-2a
Assay: neurite formation score, plate-normalized to DMSO control mean 5.04 (score (0-8 scale)); higher = more or longer neurites
Details: 0.1 µM
Description: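 Neuro-2a mouse neuroblastoma cells in PLL-coated 96-well plates were pre-treated for 1 h in DMEM(+) with each kinase inhibitor at 0.1 µM, then switched to serum-free DMEM(-) with inhibitor to induce neurite outgrowth and fixed about 2-3 h later. Three blinded observers scored neurite formation from 0 (no neurites) to 8 (long neurites on almost all cells).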

Which neurite formation score does the source give for Cn1c(Nc2ccc(C(F)(F)F)cc2)nc2cc(Oc3ccnc(-c4ncc(C(F)(F)F)[nH]4)c3)ccc21 here?
Its neurite formation score is 4.88.

Which neurite formation score does the source give for c1cn2cc(-c3ccc4cn[nH]c4c3)nc(Nc3ccc(N4CCOCC4)cc3)c2n1 here?
The neurite formation score was 5.08.

With Clc1ccc(Nc2nnc(Cc3ccncc3)c3ccccc23)cc1 [Vatalanib (PTK787) 2HCl] as the molecule, how does the neurite formation score read?
Its neurite formation score is 3.71.

How did the neurite formation score turn out when CCCCCCCCCCCC(=O)OCC(CO)OC(=O)CCCCCCCCCCC (stereo not given) [1,2-Dilauroyl-sn-glycerol] was run?
The neurite formation score was 5.08.

How did the neurite formation score turn out when C[C@@H](Oc1ccc2[nH]nc(/C=C/c3cnn(CCO)c3)c2c1)c1c(Cl)cncc1Cl was run?
Its neurite formation score is 4.92.

How did the neurite formation score turn out when COc1cc(Nc2ncc(F)c(Nc3ccc4c(n3)N(COP(=O)(O)O)C(=O)C(C)(C)O4)n2)cc(OC)c1OC [Fostamatinib (R788)] was run?
Its neurite formation score is 3.76.

With CC(=O)Nc1cccc(-n2c(=O)n(C3CC3)c(=O)c3c(Nc4ccc(I)cc4F)n(C)c(=O)c(C)c32)c1 [Trametinib DMSO solvate] as the molecule, how does the neurite formation score read?
The neurite formation score was 4.92.

How did the neurite formation score turn out when O=C(NCCO)c1cccc(-c2cc(Nc3ccc(OC(F)(F)F)cc3)ncn2)c1 was run?
Its neurite formation score is 4.92.

NC(=S)N/N=C/c1ncccc1N [Triapine] was tested. Which neurite formation score did it give?
The neurite formation score was 3.75.

With COc1ccc(Cl)cc1NC(=O)Nc1cc(C)nc2ccccc12 as the molecule, how does the neurite formation score read?
The neurite formation score was 5.04.

With CCC(=O)Nc1cccc(Oc2nc(Nc3ccc(N4CCN(C)CC4)cc3OC)ncc2Cl)c1 as the molecule, how does the neurite formation score read?
Its neurite formation score is 4.25.

With COc1cc(N2CCC(N(C)C)CC2)ccc1Nc1ncc(Cl)c(Nc2ccccc2P(C)(C)=O)n1 as the molecule, how does the neurite formation score read?
Its neurite formation score is 4.38.

How did the neurite formation score turn out when NC1(Cc2ccc(Cl)cc2)CCN(c2ncnc3[nH]ccc23)CC1 was run?
The neurite formation score was 4.92.

With Cc1cc2c(F)c(Oc3ncnn4cc(OC[C@@H](C)O)c(C)c34)ccc2[nH]1 as the molecule, how does the neurite formation score read?
Its neurite formation score is 4.38.

How did the neurite formation score turn out when O=C(Nc1cc(C(F)(F)F)cc(C(F)(F)F)c1)c1cc(Cl)ccc1O was run?
Its neurite formation score is 4.76.

For Nc1ncnc2n[nH]c(Nc3ccc(F)cc3)c12, which neurite formation score is on record?
Its neurite formation score is 5.08.

How did the neurite formation score turn out when O=C(NCCCNc1nc(Nc2cccc(CN3CCOCC3)c2)ncc1C1CC1)C1CCC1 was run?
Its neurite formation score is 5.25.

O=C1Nc2ccc(I)cc2/C1=C/c1cc(Br)c(O)c(Br)c1 was tested. Which neurite formation score did it give?
Its neurite formation score is 4.25.

Which neurite formation score does the source give for O=C1NC(=O)C(c2ccccc2[N+](=O)[O-])=C1Nc1ccc(O)c(Cl)c1 here?
Its neurite formation score is 5.21.

COC(=O)Nc1nc2cc(C(=O)c3cccs3)ccc2[nH]1 [Nocodazole] was tested. Which neurite formation score did it give?
The neurite formation score was 1.58.

FC(F)(F)c1ccc(CNc2ccc(Cc3c[nH]c4ncc(Cl)cc34)cn2)cn1 [Pexidartinib (PLX3397)] was tested. Which neurite formation score did it give?
Its neurite formation score is 5.42.

Which neurite formation score does the source give for CC(=O)Nc1cccc(-n2c(=O)n(C3CC3)c(=O)c3c(Nc4ccc(I)cc4F)n(C)c(=O)c(C)c32)c1 here?
The neurite formation score was 4.38.

Cc1c(F)cc(C(=O)NC2CC2)cc1-c1ccc(C(=O)NCC(C)(C)C)cn1 [Losmapimod] was tested. Which neurite formation score did it give?
The neurite formation score was 4.75.

For c1nc2c(NC3CCCCC3)nc(Nc3ccc(N4CCOCC4)cc3)nc2[nH]1 [Reversine], which neurite formation score is on record?
Its neurite formation score is 4.92.

Cc1ccc([N+](=O)[O-])cc1S(=O)(=O)N(C)/N=C/c1cnc2ccc(Br)cn12 was tested. Which neurite formation score did it give?
Its neurite formation score is 3.08.

Which neurite formation score does the source give for O=C(c1ccc(F)c(F)c1Nc1ccc(I)cc1F)N1CC(O)([C@@H]2CCCCN2)C1 [Cobimetinib] here?
Its neurite formation score is 4.71.

O=c1cc(-c2ccccc2)oc2c(O)c(O)ccc12 [7,8-Dihydroxyflavone] was tested. Which neurite formation score did it give?
The neurite formation score was 5.08.

How did the neurite formation score turn out when O=C(Nc1ccc(CN2CCOCC2)cc1)c1ccc(-c2cccc(Cl)c2)o1 was run?
The neurite formation score was 5.54.

How did the neurite formation score turn out when CN1CCC(COc2cnc(-c3cccc(Cn4nc(-c5cccc(C#N)c5)ccc4=O)c3)nc2)CC1 was run?
The neurite formation score was 4.92.

Which neurite formation score does the source give for Cc1cnc(Nc2ccc(F)cc2Cl)nc1-c1c[nH]c(C(=O)N[C@H](CO)c2cccc(Cl)c2)c1 here?
Its neurite formation score is 4.58.

Which neurite formation score does the source give for COc1c(C)c(C(=O)c2ccc(N)c(C(=O)O)c2)n2ccccc12 here?
Its neurite formation score is 5.25.

With NC(=O)Nc1cc(-c2cccc(F)c2)sc1C(=O)N[C@H]1CCCNC1 as the molecule, how does the neurite formation score read?
Its neurite formation score is 4.21.

With Cc1cc(Nc2cc(CN3CCOCC3)c3nc(C)c(Cc4ccc(Cl)cc4F)n3n2)n[nH]1 as the molecule, how does the neurite formation score read?
Its neurite formation score is 5.25.

With CN(C)c1nc2c(Br)c(Br)c(Br)c(Br)c2[nH]1 as the molecule, how does the neurite formation score read?
The neurite formation score was 5.25.

NCC(=O)Nc1ccc(-n2nc(C(F)(F)F)cc2-c2ccc3c(ccc4ccccc43)c2)cc1 was tested. Which neurite formation score did it give?
Its neurite formation score is 5.04.

How did the neurite formation score turn out when FC(F)(F)c1ccc(/C=C/c2nc(COc3ccc(CCCCn4ccnn4)cc3)co2)cc1 [Mubritinib (TAK 165)] was run?
The neurite formation score was 4.76.

Which neurite formation score does the source give for COc1cc2c(Oc3ccc(NC(=O)C4(C(=O)Nc5ccc(F)cc5)CC4)cc3F)ccnc2cc1OCCCN1CCOCC1 here?
The neurite formation score was 3.38.

With Cc1nc(Nc2n[nH]c3c2CN(C(=O)N[C@H](CN(C)C)c2ccccc2)C3(C)C)c2sccc2n1 as the molecule, how does the neurite formation score read?
The neurite formation score was 4.92.

How did the neurite formation score turn out when CCn1c2ccccc2c2cc(Nc3ccnc(NCCCN4CCOCC4)n3)ccc21 was run?
Its neurite formation score is 3.42.

Which neurite formation score does the source give for Cc1c(NC(=O)OC[C@@H]2COCCN2)cn2ncnc(Nc3ccc4c(cnn4Cc4cccc(F)c4)c3)c12 here?
The neurite formation score was 3.71.
